In PubChem BioAssay (NCI):
Values joined by “and” are separate entries in the source; they are usually repeats but may differ in a detail not shown here. Equal values may be shown once. About 83,000 compounds went through this panel and 20% of them were active in at least one assay; those are over-represented in the sample as a whole.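 Treatment: one concentration, 48 hours, 96-well format. Scoring: percent growth, with anything below 10 considered active.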 More than one record can exist for a structure, and the calls need not agree. Active and inactive are the calls of the source.

Test system: HL-60(TB) leukemia
Assay: NCI-60 one-dose screen, 48 h (100 = growth as untreated, 0 = no growth, -100 = all killed)
Details: 10 µM unless noted

| SMILES | growth |
| --- | --- |
| O=C(Cn1cc(CN2CCCCCC2)nn1)Nc1ccc2c(ccn2Cc2ccccc2)c1 | 92.2% (inactive) |
| COc1ccc(CNC(=O)COc2ccc(/C=N/Nc3nc4ccccc4s3)cc2)cc1 | 105% (inactive) |
| Cn1ccc(Cc2cnc(N)s2)n1 | 94.2% (inactive) |
| CN1CCN(CCC=C2c3ccccc3Sc3ccc(S(=O)(=O)N(C)C)cc32)CC1 | 91.3% (inactive) and 80.6% (inactive) |
| N#C/C(=C\c1ccc(Br)cc1)n1nnc2ccc(F)cc21 | -23.2% (active) |
| N#Cc1c(-c2ccc(Cl)cc2)nc(SCC(=O)NC2=NN=C(c3ccccc3)CS2)[nH]c1=O | 4.11% (active) |
| COc1ccc(/C=C/C(=O)c2cc(O)ccc2O)cc1 | 3.32% (active) |
| C=C(C)[C@@H]1CC[C@]2(C)[C@H](CC=C3[C@@H]4[C@H](C)[C@@H](C)CC[C@]4(CO)CC[C@]32C)[C@@]1(C)CCCN | -45.2% (active) |
| O=C1/C(=C/c2ccc([N+](=O)[O-])cc2)Oc2ccc(O)cc21 | 86.1% (inactive) |
| COc1ccc(/C(=N/O)c2cc(F)c(F)c(OC)c2F)cc1O | -5.23% (active) |
| O=C(Nc1cccc(C(F)(F)F)c1)Nc1cccc(C(F)(F)F)c1 | -27.8% (active) |
| N#Cc1c(Nc2ccccc2)nn2cc(-c3nc4ccccc4s3)c(N)nc12 | 100% (inactive) |
| COc1cc2oc(-c3cccc(NC(=O)c4cccc(Br)c4)c3)cc(=O)c2c(OC)c1OC | 65.5% (inactive) |
| Cc1ccc(-c2nc(/C=C3/C(=O)Nc4ccccc43)c3ccccn23)cc1 | 113% (inactive) |
| N#Cc1nn(-c2cc(=O)[nH]c3ccc(Cl)cc23)c(N)c1C#N | 0.972% (active) |
| O=c1[nH]nnc2cc(Cl)ccc12 | 108% (inactive) and 100% (inactive) |
| CC(=O)CC(=O)OC/C=C(/C)CCC=C(C)C | 124% (inactive) |
| C=C1C(=O)O[C@H]2[C@H]1CC/C(COC(=O)C(=O)c1cn(C)c3ccc(Cl)cc13)=C\CC[C@@]1(C)O[C@@H]21 | -35.1% (active) |
| FC(F)(F)c1ccc2c(c1)N(CCCN1CCN(C3CC3)CC1)c1ccccc1S2 | 25.6% (inactive) |
| Cc1cc(C)n2nc(SCC(=O)Nc3sc4c(c3C(N)=O)CCC4)nc2n1 | 117% (inactive) |
| CC1=C(/C=C/C(C)=C/C=C/C(C)=C/C=N/NC(=S)NC(=S)N/N=C/C=C(C)/C=C/C=C(C)/C=C/C2=C(C)CCCC2(C)C)C(C)(C)CCC1 | 11.7% (inactive) and -28.1% (active) |
| C=COC(=O)CCOCC(CC)CCCC (configuration not stated) | 91.8% (inactive) |
| O=C(O)COCC(=O)O | 102% (inactive) |
| COc1ccc(OC)c(/C=C2\COc3ccc(O)cc3C2=O)c1 | 82.2% (inactive) |
| O=C1N(Cc2ccccc2Cl)c2ccccc2C12NN=C(c1cccc(Cl)c1)S2 (configuration not stated) | 28.7% (inactive) |
| COc1cccc(C2C(C#N)=C(N)Oc3cc4c(cc32)OCO4)c1 (configuration not stated) | -45% (active) |
| N=C(N)c1ccc(-c2ccc(-c3cc(Cl)cc(Cl)c3)o2)o1 | -64% (active) |
